# MOR-DOR ag: agonists of OPRM1-OPRD1 heterodimerization, primary screen, cell-based, luminescence; Mu-type opioid receptor (Homo sapiens) + Delta-type opioid receptor (Homo sapiens), …; cells; activation, % at 9.3 µM; actives 0.3% (n = 340,000)
# Target sequence (P35372 whole entry, looked up): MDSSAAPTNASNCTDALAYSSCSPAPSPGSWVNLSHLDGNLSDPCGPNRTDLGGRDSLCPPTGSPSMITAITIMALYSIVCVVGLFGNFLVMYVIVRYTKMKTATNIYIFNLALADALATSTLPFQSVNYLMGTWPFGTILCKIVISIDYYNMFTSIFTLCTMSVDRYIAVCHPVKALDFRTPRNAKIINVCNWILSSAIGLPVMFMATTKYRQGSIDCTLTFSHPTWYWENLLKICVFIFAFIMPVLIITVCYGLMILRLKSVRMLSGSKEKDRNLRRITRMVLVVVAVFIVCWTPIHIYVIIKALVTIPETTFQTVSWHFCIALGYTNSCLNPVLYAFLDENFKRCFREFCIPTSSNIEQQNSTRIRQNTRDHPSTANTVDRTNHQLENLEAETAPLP
# Target sequence (P41143 whole entry, looked up): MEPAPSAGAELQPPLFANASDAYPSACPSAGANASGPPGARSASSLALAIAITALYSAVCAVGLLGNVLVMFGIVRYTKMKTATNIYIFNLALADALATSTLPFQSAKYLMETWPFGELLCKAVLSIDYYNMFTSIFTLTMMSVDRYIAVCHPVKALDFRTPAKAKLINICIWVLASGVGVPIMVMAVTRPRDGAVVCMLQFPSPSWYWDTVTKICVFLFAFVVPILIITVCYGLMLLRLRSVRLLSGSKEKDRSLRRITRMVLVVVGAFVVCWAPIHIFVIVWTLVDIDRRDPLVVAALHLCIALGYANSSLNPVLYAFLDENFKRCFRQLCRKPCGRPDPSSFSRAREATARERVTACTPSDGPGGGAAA
# OPRM1-OPRD1 inv: inverse agonists of MOR-DOR heterodimerization, primary screen, cell-based, luminescence. Mu-type opioid receptor (Homo sapiens) + Delta-type opioid receptor (Homo sapiens), …. cell-based MOR-DOR heterodimer luminescence, inverse agonism. inhibition, % at 9.3 µM. actives 0.21% (n = 340,000). AID 504357, 2011; in the data active = inhibition above about 22%, passing the limit was not always enough
# HTR5A ag: HTR5A agonists in luminescence cell assay, primary screen, counter-screen for OPRM1-OPRD1 heterodimer agonist project, full-deck HTS | 5-hydroxytryptamine receptor 5A (Homo sapiens), P47898 | cell-based | activation, % at 9.3 µM | actives 0.61% (n = 340,000) | AID 504692, 2011; in the data active = activation mostly above about 9.5%, no sharp cut-off; inactive = mostly below about 7.6%
# HTR5A inv ctr: HTR5A inverse agonists in luminescence cell assay, primary screen, counter-screen for OPRM1-OPRD1 heterodimer inverse agonist project, full-deck HTS. actives 0.083% (n = 340,000). AID 504634, 2011. 5-hydroxytryptamine receptor 5A (Homo sapiens), P47898. inhibition, % at 9.3 µM. HTR5A cell line, inverse agonism; in the data active = inhibition mostly above about 23%, no sharp cut-off; inactive = mostly below about 18%
# OPRM1-D1 ag cf: agonists of MOR-DOR heterodimerization, confirmation, cell-based, luminescence. activation, % at 9.3 µM. AID 504904, 2011. cells, luminescence complementation. actives 45% (n = 830). shares compounds with MOR-DOR ag
# HTR5A ag ctr2: HTR5A agonists in cells, counter-screen for OPRM1-OPRD1 heterodimer agonist project, cell-based, luminescence. activation, % at 9.3 µM. actives 8% (n = 830). shares compounds with MOR-DOR ag. HTR5A agonist counterscreen; in the data active = activation above about 17%
# Numbers stand for hits; i = inactive; nt = not tested or not shown. An excerpt weighted towards active compounds, which were near 1.1% of everything screened. Cut-off read from the data, not from the text of the source, unless noted: active = activation above about 18%; inactive = the rest.
SMILES,MOR-DOR ag,OPRM1-OPRD1 inv,HTR5A ag,HTR5A inv ctr,OPRM1-D1 ag cf,HTR5A ag ctr2
COc1ccc(Nc2cc(C)nc(N3CCN(C(=O)c4ccc5c(c4)OCO5)CC3)n2)cc1,i,i,i,i,nt,nt
COc1ccc(C(F)(F)F)cc1N/C=C/c1nnnn1-c1ccc2ccccc2c1,i,i,12,i,nt,nt
O=Cc1cn(-c2ccccc2)nc1-c1ccc(F)cc1,i,i,i,i,nt,nt
COc1ccc(-c2nn(-c3ccccc3C)cc2CNC(C)c2cn(C)nc2C)cc1F (stereo not given),163,i,i,i,23,i
Cc1cc(/C=C2\SC(=S)N(C)C2=O)c(C)n1-c1cccc(O)c1,30,i,i,i,i,i
CN(C)C(CNC(=O)CCNS(=O)(=O)c1ccccc1C(F)(F)F)c1ccccc1 (stereo not given),25.3,i,i,i,29.1,i
Cc1cc(=O)oc2cc(NC(=O)C3COc4ccccc4O3)ccc12 (stereo not given),20.5,i,i,i,38.6,i
Cc1cc(OCC(=O)Nc2ccccc2N2CCOCC2)c(C(C)C)cc1Cl,i,i,i,i,nt,nt
CCC1C(c2ccccc2)=CCC(C(=O)O)C1C (stereo not given),i,i,i,i,nt,nt
CCN1CC(CN(C)Cc2cn(-c3cccc(C)c3)nc2-c2cccc(F)c2)CC1=O (stereo not given),19.9,i,i,i,i,i
CC(=O)Nc1c(Br)cc2c(c1Br)Cc1cc(Br)ccc1-2,34,i,i,i,19,i
CCC(=O)NN1CCc2cc3ccc(C)cc3nc21,i,i,i,i,nt,nt
CCn1c(SCC(=O)NCC2CCCO2)nc2c([nH]c3ccccc32)c1=O (stereo not given),i,i,i,i,nt,nt
c1ccc2c(c1)c1c(c3ccccc32)CN2CCCC2C1 (stereo not given),i,i,i,i,nt,nt
CCOC(=O)[C@H]1[C@H]2COc3ccc(C)cc3[C@@H]2N2C(=O)CN(CC3CCCO3)C(=O)[C@@]12C (stereo not given in full),i,i,i,i,nt,nt
COc1ccc(C(CNC(=O)Cc2ccc(-c3ccccc3)cc2)N(C)C)cc1 (stereo not given),320.2,i,i,i,i,i
CCC(OC(=O)CN1C(=O)c2ccccc2C1=O)C(=O)NC1CCCC1 (stereo not given),i,i,i,i,nt,nt
O=S(=O)(c1ccccc1)N1CCCCC1CCc1ccccc1 (stereo not given),i,i,i,i,nt,nt
CCc1ccc(C(=O)NNc2cc(Cl)cc(Cl)c2)cc1,i,i,i,i,nt,nt
CC1(NC(=O)CC(c2ccccc2)(c2ccccc2)c2ccccc2)CCN(CCCc2ccccc2)C1=O (stereo not given),237,i,i,i,193,i
COc1cc(Br)cc(/C=N/NC(=O)Cc2ccc(C(F)(F)F)cc2[N+](=O)[O-])c1O,18,i,i,i,42,i
N=C(N)SCc1cn(-c2ccccc2)nc1-c1ccc(Br)cc1,20,i,i,i,i,i
COc1cc(C(=O)Nc2nc3ccc(S(C)(=O)=O)cc3s2)cc(OC)c1C,37.3,i,i,i,i,i
CN(C)C(CNC(=O)CCc1c[nH]c2ccccc12)c1ccccc1 (stereo not given),137.8,i,i,i,19.6,i
Cc1ccc(Cn2c(=N)n(CC(O)COc3ccccc3)c3ccccc32)cc1 (stereo not given),24,i,i,i,61,i
SMILES,MOR-DOR ag,OPRM1-OPRD1 inv,HTR5A ag,HTR5A inv ctr,OPRM1-D1 ag cf,HTR5A ag ctr2
CC(=O)OC(COc1ccccc1)Cn1cnc2cc(C)c(C)cc21 (stereo not given),i,i,i,i,nt,nt
CN1CCN(c2ccc(NC(=O)c3ccc(-c4ccccc4F)o3)cc2)CC1,158.2,i,i,i,248.6,i
COCCN(C(=O)COC(=O)C(c1ccccc1)c1ccccc1)c1c(N)n(Cc2ccccc2)c(=O)[nH]c1=O,i,i,i,i,nt,nt
CCOC(=O)N1CCN(C(=O)CCn2c(=S)[nH]c3ccccc3c2=O)CC1,i,i,i,i,nt,nt
CCc1nnc(NC(=O)CSc2ccc(-c3nc4ccccc4[nH]3)cn2)s1,i,i,i,i,nt,nt
Clc1ccc2oc(SCc3cccnc3)nc2c1,i,i,i,i,nt,nt
COc1cccc(C2CC(=O)Nc3cc(OC)c(OC)cc32)c1 (stereo not given),i,i,i,i,nt,nt
Cc1c2ccccc2c(C)c2c1ccc1ccccc12,19,i,i,i,i,i
CN1C2C=C(N(CCc3ccccc3)C(=O)c3ccc(Cl)cc3)CC1CC2 (stereo not given),73,i,i,i,89,i
COc1ccc(S(=O)(=O)N/N=C\c2ccc3c(c2)OCO3)cc1,i,i,i,i,nt,nt
CCSc1nnc(NC(=O)c2cc(-c3ccccc3O)n[nH]2)s1,32,i,i,i,i,i
Cc1cc(SCC(=O)NC(=O)c2cccn2C)nc2ccccc12,i,i,i,i,nt,nt
Cc1cc(/C=C\c2ccc3cc(N(C)C)ccc3[n+]2C)c(C)n1-c1ccccc1,48,i,i,i,i,i
COc1ccc(C(CNC(=O)CSc2ccccc2C)N(C)C)cc1 (stereo not given),115.2,i,i,i,112.1,i
O=C(O)C1(O)C[C@H](O)C(O)[C@@H](O)C1 (stereo not given in full),i,i,i,i,nt,nt
O=C1CC(c2ccc(F)cc2)Cc2nc(N3CCOCC3)ncc21 (stereo not given),i,i,i,i,nt,nt
COc1ccc(N2CCN(S(=O)(=O)c3c(C(=O)N4CCOCC4)c(C)n(C)c3C)CC2)cc1,i,i,i,i,nt,nt
Cc1ccc(-c2ccc(/C=C(\C#N)C(N)=S)n2C)cc1,i,i,i,i,nt,nt
Cc1ccc2nc(/C(C#N)=C\c3ccc(N4CCOCC4)o3)[nH]c2c1,i,i,i,i,nt,nt
C=C(C)COc1ccc(-c2n[nH]c(C)c2-c2ccc(OC)cc2)c(O)c1,30,i,i,i,i,i
CCOC(=O)N1CCN(c2c(NCCN(C)Cc3ccccc3)c(=O)c2=O)CC1,50,i,i,i,i,i
Cc1ccc(-c2csc(/C(C#N)=C(\O)CCl)n2)cc1,19.7,i,i,i,i,i
C=CC[C@@H](CC(=O)N(CCO)Cc1ccccc1)C(=O)N[C@@H](COC(=O)[C@H](CC=C)CC(=O)OC(C)(C)C)Cc1c[nH]c2ccccc12,26,i,i,i,i,i
Cc1ccc(N(C(=O)c2csnn2)C(C(=O)NC2CCCCC2)c2cccnc2)c(C)c1 (stereo not given),i,i,i,i,nt,nt
COc1ccccc1OCC(=O)Nc1cccc(-c2nnc(-c3ccco3)o2)c1,i,i,i,i,nt,nt
CN(C)C(CNC(=O)CCS(=O)(=O)c1ccccc1)c1ccccc1 (stereo not given),59.6,i,i,i,i,i
